The full ranking holds about 33,000 sequences; the median of “e-score” is about -0.037, and the highest 2% start at about 0.34. This excerpt belongs to a sample that is enriched for the highest values.

The target in this assay is T1, GST-Rok (full length) (Bacillus subtilis subsp. subtilis str. …, UniProt O34857 1-191).
T1 sequence: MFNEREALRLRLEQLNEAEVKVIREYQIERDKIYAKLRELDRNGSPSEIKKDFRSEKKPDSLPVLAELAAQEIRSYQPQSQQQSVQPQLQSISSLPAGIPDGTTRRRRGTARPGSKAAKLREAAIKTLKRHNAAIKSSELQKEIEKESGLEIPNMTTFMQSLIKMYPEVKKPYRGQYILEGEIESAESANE
Put plainly: protein binding microarray; Rok is a gene silencer of Bacillus subtilis; high values mean tight binding. The note with it: protein: recombinant; tags: GST (pTH5325, pDEST15-Magic modified); dsDNA, one strand shown. Summed up: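 Each has a 25-mer constant primer and a 35-mer variable part from a de Bruijn sequence of order 10, covering every non-palindromic 8-mer at least 32 times (palindromic 16). Preference for each 8-mer is given as a rank-based, unitless enrichment score (E-score). Its range runs from 0.5 (most favored) to −0.5 (most disfavored).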
For the sequence ATGTTGTA, the binding signal amounted to 0.223 E-score.
The figure for GGCTTTAC is 0.00573 E-score; for AATCTATG it is 0.174 E-score; for GCGAAGTA it is 0.155 E-score.
AGTATATC: the binding signal was determined as 0.221 E-score.
The figure for ATAACTTG is 0.289 E-score; for AGTAATAG it is 0.365 E-score; for ACATGTAC it is 0.358 E-score.
The figure for ATAATGTG is 0.201 E-score; for AACGTTAC it is -0.0148 E-score.
Consider GGCTATCA, for which the binding signal came to -0.0678 E-score.
The figure for GAACTATC is 0.292 E-score; for ATCGTTTG it is -0.0128 E-score.
For AATTTATG, the binding signal stood at 0.283 E-score.
The same measure for GGGTAGTA: 0.238 E-score; for AACCTACG: 9.3e-05 E-score.
The figure for ATAAATAA is 0.329 E-score.
Regarding CAGTTCTC, the binding signal is 0.00617 E-score.
The figure for CAGCCCGG is -0.158 E-score; for GTCGGCAA it is -0.0858 E-score; for CCGACTAA it is 0.0388 E-score.
The same measure for CATATACA: 0.258 E-score.
The same measure for ACCGATCC: -0.198 E-score; for AGCTCCAG: -0.0852 E-score.
Consider TCATTCAA, for which the binding signal stood at -0.111 E-score.
The figure for ATCTACAC is 0.348 E-score; for AATTGACG it is 0.213 E-score.
Regarding ATAGAGAG, the binding signal was -0.0418 E-score.
CATAATTA: the binding signal is 0.362 E-score.
In the case of CACAGTGA, the binding signal is 0.137 E-score.
With ACCTAGGG, the binding signal was determined as -0.142 E-score.
Turning to CAAATATC, the binding signal was 0.285 E-score.
The figure for AGTACGAT is 0.134 E-score; for ATACTAGA it is 0.349 E-score; for CTATATGC it is 0.185 E-score.
As to GTGGCCAC, the binding signal is -0.123 E-score.
The same measure for ACCAGTAT: 0.255 E-score.
The figure for AACTAATG is 0.339 E-score.
Consider GAAGTCCC, for which the binding signal came to -0.124 E-score.
The same measure for CAAGGTCG: -0.126 E-score; for AGTAGACA: 0.0413 E-score; for AACTACCC: 0.292 E-score.
The same measure for ACTTGTAA: 0.168 E-score; for AATTAAAC: 0.0743 E-score; for ATTAGGCC: -0.131 E-score.
The figure for TACTTCTA is 0.36 E-score; for AGGATCAC it is -0.0581 E-score; for CATATATC it is 0.25 E-score.
As to ACGGTAAA, the binding signal came out at 0.349 E-score.
Consider ACGTTCTC, for which the binding signal is 0.0202 E-score.
The same measure for ATATAGAA: 0.354 E-score; for ATATACTG: 0.391 E-score; for CGTCGTTC: -0.0713 E-score.
The figure for ACACATGA is 0.211 E-score.
The same measure for GGATTCAC: -0.0831 E-score; for CTTCACAA: 0.035 E-score; for ATACTGTC: 0.0898 E-score.
In the case of TAAATAAA, the binding signal was 0.231 E-score.
The figure for GTACCTGA is 0.102 E-score.
The same measure for AGTGAATG: 0.0707 E-score; for ATACATAT: 0.399 E-score; for AAATAGTC: 0.119 E-score.
The figure for AGTACTAA is 0.357 E-score.
Take TATACAGA: the binding signal worked out at 0.342 E-score.
As to AACGCCCT, the binding signal is -0.11 E-score.
The figure for ACAATAAC is 0.214 E-score; for AAATACGA it is 0.118 E-score; for AGCTGCAC it is 0.104 E-score.
For TTAGCTAA, the binding signal stood at 0.129 E-score.
The same measure for ATACTAAT: 0.378 E-score; for AACATACT: 0.136 E-score; for CGAACTAG: 0.319 E-score.
The same measure for AGTGACAT: 0.101 E-score; for ATTATACC: 0.269 E-score; for ATATACGA: 0.23 E-score.
The same measure for ATATACTC: 0.288 E-score; for ACATATAA: 0.329 E-score.
With AAATTCTC, the binding signal worked out at 0.0375 E-score.
The same measure for AGTACGTA: 0.332 E-score.
The figure for ACCGCCAC is -0.135 E-score; for GTCAGTAA it is 0.00175 E-score; for TATGTACA it is 0.378 E-score.
The same measure for CATAAAGA: 0.0223 E-score; for CTAACATA: 0.186 E-score.
In the case of AGCACTGC, the binding signal worked out at -0.181 E-score.
Take GCACTCAA: the binding signal worked out at -0.134 E-score.
The figure for ACAAGTCG is -0.122 E-score.
The same measure for CATTACCG: 0.00887 E-score; for ACTAGTAC: 0.41 E-score.
The figure for AATGTACG is 0.192 E-score.
As to ACTCGGTC, the binding signal was -0.0736 E-score.
In the case of ACGGACAC, the binding signal came to -0.126 E-score.
On to ATTTACAC, for which the binding signal was 0.23 E-score.
The figure for GGATATAC is 0.317 E-score; for AGTAGGTA it is 0.404 E-score.
The figure for ATCCCAAA is 0.0535 E-score.
For the sequence AATTAGTA, the binding signal turned out to be 0.416 E-score.
The same measure for ATGATATG: 0.172 E-score; for AAATATTC: 0.251 E-score.
The figure for ATGATAGC is 0.179 E-score; for CTACAACC it is 0.119 E-score; for AACTATAC it is 0.33 E-score.
The figure for GTAGACAA is -0.0127 E-score.
On to AACTAGAA, for which the binding signal turned out to be 0.395 E-score.
The figure for ACGTATAA is 0.244 E-score.
The figure for CGTCTCTA is -0.15 E-score.
Consider ATACTGAA, for which the binding signal was found to be 0.103 E-score.
Regarding TGTATACA, the binding signal turned out to be 0.351 E-score.
The figure for AACTACGT is 0.306 E-score; for AACTCTGA it is 0.0339 E-score; for CTCTTTAC it is 0.158 E-score.
On to TAAATTTA, for which the binding signal was 0.361 E-score.
Take GTACTAAA: the binding signal worked out at 0.241 E-score.
The same measure for AGTAGCGA: 0.181 E-score.
Regarding CTTAATGC, the binding signal came out at 0.13 E-score.
The same measure for GTGATATA: 0.25 E-score; for ACTAAATC: 0.343 E-score.
With AATATACT, the binding signal came to 0.395 E-score.
The figure for ATAATTAG is 0.317 E-score; for CGAACTGC it is -0.11 E-score; for AACTAAGA it is 0.138 E-score.
The figure for CAACTAAA is 0.249 E-score.
The figure for AGATTAAC is 0.181 E-score; for ATGGTAGG it is 0.243 E-score; for AATTCAGA it is 0.0748 E-score.
Turning to CAATGGAG, the binding signal came out at -0.17 E-score.
The figure for AGGTAGTG is 0.0916 E-score; for AAACTAAC it is 0.233 E-score.
The figure for AGAGTGAA is -0.0866 E-score; for AACTCAGG it is 0.0467 E-score; for AATCTACG it is 0.311 E-score.
The figure for AGATACCG is 0.12 E-score.
As for AAATAGTT, the binding signal is 0.4 E-score.
The same measure for AATATGTA: 0.416 E-score; for CTAATATA: 0.349 E-score.
The same measure for GTGACAAC: -0.0442 E-score.
The same measure for ATGTATAG: 0.244 E-score; for ATAATACA: 0.237 E-score; for AACTACTG: 0.436 E-score.
Consider GCTCGAAC, for which the binding signal was found to be -0.0353 E-score.
The figure for TAGTTTGA is 0.347 E-score.
Turning to TCCTATCA, the binding signal came out at 0.123 E-score.
The same measure for ATAGCTAG: 0.273 E-score; for AGTAAAAG: 0.19 E-score.
The same measure for CAATTCTA: 0.278 E-score.
The same measure for AGTCTGAC: -0.198 E-score.
As for TAATAGTA, the binding signal was determined as 0.401 E-score.
The figure for ACTCTACC is -0.0638 E-score; for CGAACTAC it is 0.358 E-score.
The same measure for AAACATCT: 0.0882 E-score; for TATACAAA: 0.402 E-score; for ATGATAGG: 0.0932 E-score.
The figure for ACTAACTG is 0.163 E-score.
Take AAACTAAT: the binding signal was 0.332 E-score.
With GATGGAGA, the binding signal stood at -0.0862 E-score.
Take AACATACA: the binding signal amounted to 0.355 E-score.
The figure for CGTAGTTC is 0.255 E-score.
The same measure for TATATACA: 0.409 E-score; for CTAAACGA: -0.072 E-score.
The same measure for CAGTAGTA: 0.343 E-score; for CGTAGATC: 0.21 E-score; for CAATGGTA: 0.322 E-score.
Turning to AAACAGGG, the binding signal turned out to be -0.0541 E-score.
The figure for GTCCAGAA is -0.0598 E-score; for GAAATACC it is 0.175 E-score; for CGAGTTAA it is 0.153 E-score.
The same measure for ACAAATTG: -0.0361 E-score; for AAGTAGAT: 0.374 E-score; for ATTAATAA: 0.182 E-score.
The figure for CATATCTA is 0.293 E-score; for GATATCTA it is 0.4 E-score.
Regarding AGATAGCG, the binding signal is 0.22 E-score.
As to TACTACGA, the binding signal was 0.275 E-score.
The same measure for AGAATGTA: 0.201 E-score.
The figure for CGTATACA is 0.227 E-score; for AGTAGTAC it is 0.336 E-score.
For CAATAATA, the binding signal amounted to 0.352 E-score.
The figure for CAATACTA is 0.261 E-score.
The figure for GCATGTCA is -0.0408 E-score; for TACCGCCA it is 0.0353 E-score.
The same measure for CAAAAAAC: 0.0394 E-score; for AAGAAGAG: -0.106 E-score; for CGGCGGCA: -0.198 E-score.
Regarding CACAGTAG, the binding signal is 0.0684 E-score.
The same measure for AAGCGTCG: -0.184 E-score; for CGCGGTTA: -0.0283 E-score; for ACCATCTC: -0.0707 E-score.
The figure for AGAATCTC is 0.0678 E-score.
The figure for CGGTATAA is 0.28 E-score.
On to GGTTTCTA, for which the binding signal was found to be 0.334 E-score.
The same measure for AAGGACGA: -0.157 E-score.
The same measure for ATTAATAC: 0.353 E-score; for AAGCGCAG: -0.165 E-score; for AGGATTAG: 0.158 E-score.
The same measure for GCAGTAGA: 0.342 E-score; for GATTACTA: 0.2 E-score.
For the sequence CCAGATAG, the binding signal was determined as 0.188 E-score.
The figure for AGTCTGCG is 0.0274 E-score; for CACATCTA it is 0.268 E-score; for CGAAATTC it is 0.341 E-score.
The figure for ATATTAAC is 0.298 E-score; for ACAAGAAA it is -0.0731 E-score; for AATGGGTA it is 0.289 E-score.
Take CTTATGAC: the binding signal is 0.247 E-score.
As for CCGGTATA, the binding signal is -0.0189 E-score.
The same measure for AATTAAGG: 0.158 E-score; for TACTACAA: 0.357 E-score.
The figure for CCAACTGC is -0.00979 E-score; for ATAATATG it is 0.232 E-score; for CTATTTAA it is 0.0252 E-score.
The figure for ATATAGTA is 0.456 E-score; for AGTACAAG it is 0.217 E-score; for ATTTTACC it is 0.351 E-score.
As for GATCTACA, the binding signal amounted to 0.369 E-score.
The same measure for GCATGGGC: -0.196 E-score.
The same measure for CCAATCTA: 0.283 E-score; for ATATATGG: 0.299 E-score; for ATACAAAT: 0.32 E-score.
The same measure for ATTTTATA: 0.41 E-score; for AAGCAGAA: 0.142 E-score.
AATACAGA: the binding signal turned out to be 0.0991 E-score.
The same measure for GCTAGATA: 0.342 E-score.
